# Yeast superoxide: lowers age-related superoxide in aged yeast cells; S. cerevisiae aged cells, superoxide DHE fluorescence; stronger effect = lower value; superoxide response (% of plate mean), % at 10 µM; actives 0.18% (n = 330,000);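 active = superoxide response under a set limit, about three screen SD below normal, cut at about 65% in these data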;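 also: yeast aged for seven days with compound at 30 °C before DHE staining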
# H9c2 protect: protects H9c2 cardiomyocytes from peroxide injury | actives 0.63% (n = 360,000) | protection from H2O2 cell death, % at 20 µM | H2O2 injury protection, ATPLite, 2 h;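 active = compounds giving at least 50% protection of heart cells from peroxide-induced death in the single-dose screen, raw or plate-pattern-corrected value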
# Mot1-301 SUMO: SUMOylation pathway inhibition by Mot1-301 growth rescue. S. cerevisiae Mot1-301 growth rescue, ATP luminescence, 38.5C; percent above DMSO median, 100 means doubled. growth rescue, % at 18.8 µM. actives 1% (n = 320,000). AID 2716;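 active = every valid replicate shows activation above 250% relative to neutral control wells; inactive = the rest, any valid replicate at or below 250%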
# MPTP block: blocks calcium-induced mitochondrial swelling; isolated mouse mitochondria, Ca2+ swelling absorbance, 30 min; inhibition, % at 10 µM; AID 602449; actives 1.4% (n = 360,000);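 active = inhibition of 50% or more, scaled per plate between neutral and stimulator controls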
# FAS-TE inh: inhibitors of human fatty acid synthase thioesterase domain. P49327. inhibition, % at 15 µM. recombinant FAS-TE, OMFH fluorogenic substrate, fluorescence endpoint. AID 602261. actives 0.67% (n = 360,000);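 active = compounds whose normalised, plate-corrected inhibition of enzyme fluorescence in the single-dose primary screen is 50% or more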
# aDG glyco up: alpha-DG glycosylation activation. activation, % at 10 µM. Pro5-aDG cells, alpha-DG glycosylation AlphaScreen (IIH6); 0% Pro5, 100% B10-LARGE cell signal. actives 0.22% (n = 360,000);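 active = activation of at least 8% versus controls, or a plate z-score of at least 8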;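 also: Pro5 are CHO cells carrying HIG-tagged alpha-DG that lacks glycosylation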
# A number is an active result; i = inactive; nt = no result given; + = active, no number. Compounds with a hit are over-represented: about 3.8% of the library has one in this group of screens.
SMILES,Yeast superoxide,H9c2 protect,Mot1-301 SUMO,MPTP block,FAS-TE inh,aDG glyco up
CCOc1ccc(CCNC(=O)CSc2n[nH]c(N)n2)cc1OCC,i,i,357,i,i,i
CCOC(=O)c1cc(S(=O)(=O)NCCc2ccccc2)cn1C,i,i,i,i,i,i
O=C(c1cc(-c2cccnc2)nc2ccc(Br)cc12)N1CCN(c2ncccn2)CC1,i,59,i,i,i,i
COC[C@@H]1CCCN1c1ccc2c(c1)O[C@H](COCc1ccccc1)CN([C@H](C)c1ccccc1)S2(=O)=O,nt,nt,nt,i,i,i
COc1ccc(Br)cc1/C=N/NC(=O)CNC(=O)/C=C/c1ccccc1,i,64,i,i,i,i
COc1ccc(S(=O)(=O)Nc2c(C)n(C)n(-c3ccccc3)c2=O)cc1C(=O)O,i,i,274,i,i,i
COc1ccc2c(c1)cc(C(=O)N[C@H](C(=O)N1CCC[C@H]1C(=O)O)C(C)C)n2C,i,i,418.7,i,i,i
CN(C)c1ccc(CC(=O)N2CCCCC2c2cc(C(=O)Nc3cccc(C#N)c3)no2)cc1 (configuration not stated),nt,i,nt,i,i,i
C[C@@]12C(=O)Nc3ccc(F)cc3C(=O)N1[C@H]1c3cc(Br)ccc3OC[C@@H]1[C@@H]2c1ccccc1,i,i,348.6,i,89.1,i
Cc1cc(C)cc(N2CC(C(=O)Nc3cc(C)on3)CC2=O)c1 (configuration not stated),i,i,341,i,i,i
COc1ccc(NC(=O)N(C)[C@H]2C[C@H]3c4[nH]c5ccc(-c6ccc7c(c6)OCO7)cc5c4CCN3C[C@H]2[C@H](C)O)cc1,nt,54.3,nt,i,i,i
Cc1nn2c(=O)cc(CSCC(=O)Nc3ccccc3Cl)nc2s1,i,i,nt,i,i,i
CCC(=O)c1ccc(OCC(O)CN2CCN(S(=O)(=O)N3CCCCC3)CC2)cc1 (configuration not stated),i,i,286.1,i,i,i
CCOC(=O)C1CCN(c2cc3c(cc2NC(=O)c2ccccc2Br)n(C)c(=O)n3C)CC1,i,52,i,i,i,i
O=C(CSC1=NNC(c2ccccn2)S1)Nc1cccc(Cl)c1 (configuration not stated),i,61,i,i,i,i
COc1ccc(C(C(=O)NC2CCCC2)N(C(=O)c2snc(C(N)=O)c2N)c2cccc(O)c2)cc1 (configuration not stated),i,52,i,i,i,i
N#Cc1cc2c(nc1SCC(=O)O)CCCCC2,i,i,i,i,i,i
O=C(Nc1ccccc1Cl)Nc1ccccc1Cl,i,i,i,i,i,i
CCOC(=O)c1cccc(NC(=O)C2CCCN(S(=O)(=O)c3c(C)nn(C)c3C)C2)c1 (configuration not stated),i,i,i,i,i,i
CNc1cncc(-c2cnn(CC(C)C)c2)n1,nt,i,nt,i,i,i
C/C(=N\NC(=O)C1CC1)c1ccccc1O,i,i,640,i,i,i
C[C@H](CO)N1C[C@H](C)[C@@H](CN(C)C(=O)NC2CCCCC2)Oc2c(NC(=O)Nc3ccc(C(F)(F)F)cc3)cccc2C1=O,i,i,i,i,85.2,i
C[C@H](CO)N1C[C@H](C)[C@@H](CN(C)Cc2ccccc2C(=O)O)OCc2cnnn2CCCC1=O,nt,i,nt,i,i,i
Cc1cc(C(=O)OCC(=O)N(CC(C)C)c2c(N)n(Cc3ccccc3)c(=O)[nH]c2=O)c(C)o1,i,i,i,i,i,i
O=C(NNc1ccc(-c2csnn2)cc1)c1cc(Cl)cc(Cl)c1,i,i,283,i,i,i
SMILES,Yeast superoxide,H9c2 protect,Mot1-301 SUMO,MPTP block,FAS-TE inh,aDG glyco up
O=C(COC(=O)Cc1n[nH]c(=O)c2ccccc12)Nc1ccc(Cl)cc1F,i,56.4,i,i,i,i
CC1CCN(CCCNC(=O)c2n[nH]c(=O)c3ccccc23)CC1,i,72,nt,i,i,i
Cc1cc(C)cc(NC(=O)CN2C(=O)NC(C)(c3ccccc3)C2=O)c1 (configuration not stated),i,i,i,i,i,i
CCc1nc(N=Nc2c(O)[nH]c3ccccc23)c2c3c(sc2n1)CCC3,i,69,i,i,i,i
COC(=O)[C@@]12CCCCN1[C@H](c1ccc(-c3ccc(OC)cc3)cc1)[C@@H]1C(=O)N(C)C(=O)[C@@H]12,i,i,i,i,i,i
CCN1CCN(Cc2ccc(NC(=O)Nc3ccccc3)cc2)CC1,i,i,i,i,i,i
CCOC(=O)c1ccccc1NC(=O)COC(=O)C1=COCCO1,i,i,286,i,i,i
O=C(NCc1cccc(Cl)c1)C1Cc2c(-c3ccccc3)ccnc2O1 (configuration not stated),nt,i,nt,i,i,i
CC1CC(C)CN(S(=O)(=O)c2ccc3c(c2)oc(=O)n3CC(=O)N(C)Cc2ccccc2)C1 (configuration not stated),i,i,333,i,i,i
O=C(Nc1nc(-c2ccccn2)cs1)c1cccc(S(=O)(=O)N2CCOCC2)c1,i,75.6,i,i,i,i
CCOc1cc(S(=O)(=O)NCc2cccs2)ccc1Cl,i,i,i,i,i,i
CCOC(=O)c1cc(-c2ccc(C)o2)nn1CCC#N,i,i,347,i,i,i
COc1ccc(/C=C(\NC(=O)c2ccco2)C(=O)NC(Cc2ccccc2)C(=O)O)cc1 (configuration not stated),i,i,i,i,i,i
C/C(=N\Nc1ccccc1)c1c(O)cc(C)oc1=O,i,i,324,i,i,i
COc1ccc(C(C(=O)NC2CCCCC2)N(C(=O)CCl)c2cccc(Cl)c2)cc1 (configuration not stated),i,i,328,i,i,i
Nc1ccc(OCc2ccccc2)cc1[N+](=O)[O-],nt,i,nt,i,i,i
Cc1cc2[nH]c(=O)c3ccccc3n2n1,i,77,i,i,i,i
CS(=O)(=O)N1CCC(Oc2ccccc2C(=O)NC(C2CC2)C2CC2)CC1,i,i,834,i,i,i
COc1ccc(-c2csc(NC(=O)c3cccc(N4C(=O)CCC4=O)c3)n2)cc1OC,i,84.8,i,i,i,i
CCOC(=O)Cc1csc(NC(=O)c2ccc(C)c(S(=O)(=O)N3CCOCC3)c2)n1,i,i,nt,i,i,i
Clc1ccc2ccc3cccnc3c2n1,i,i,i,i,i,i
Cc1cccc(-n2cnc3c(c2=O)c2nc4ccccc4nc2n3Cc2ccco2)c1,i,i,i,i,i,i
CCC1C(c2ccccc2)N(C)C(c2ccccc2)CC1(O)c1ccccc1 (configuration not stated),i,i,i,i,i,i
O=C(Nc1cccc(N=Cc2cc(Cl)cc(Br)c2O)c1)c1ccco1,i,50,i,i,i,i
COc1cccc(-c2ncc3ccccc3c2CO)c1,i,i,i,i,i,i
